Reference: PubChem BioAssay (EPA / NIEHS)
Records with an inconclusive call do not appear. Activity calls are given as the source filed them. Rule for the calls: active = hit-call score of the fitted dose curve at least 0.9, where 1 is the maximum; inconclusive = response in the unintended direction; inactive = score below 0.9.

Target: human Retinoic Acid Receptor beta (RARb), RARB (gene 5915) (UniProt P10826)
Test: ATG_RARb_TRANS: Attagene TRANS-FACTORIAL HepG2 Assay for human Retinoic Acid Receptor beta (AID 2283004)
Description: ATG_TRANS is a cell-based, multiplexed-readout assay that uses HepG2, a human liver cell line, with measurements taken at 24 hours after chemical dosing in a 24-well plate.ATG_RARb_TRANS is one of 30 assay component(s) measured or calculated from the ATG_TRANS assay. It is designed to make measurements of mRNA induction, a form of inducible reporter, as detected with fluorescence intensity signals by Reverse transcription polymerase chain reaction (RT-PCR) and Capillary electrophoresis technology.Data from the assay component ATG_RARb_TRANS was analyzed into 1 assay endpoint. This assay endpoint, ATG_RARb_TRANS, was analyzed in the positive analysis fitting direction relative to DMSO as the negative control and baseline of activity. Using a type of inducible reporter, measures of mRNA for gain-of-signal activity can be used to understand the reporter gene at the transcription factor-level as they relate to the gene RARB. Furthermore, this assay endpoint can be referred to as a primary readout, because this assay has produced multiple assay endpoints where this one serves a reporter gene function. To generalize the intended target to other relatable targets, this assay endpoint is annotated to the nuclear receptor intended target family, where the subfamily is non-steroidal.
Human liver HepG2 cells are transiently transfected with multiple reporter transcription units (MRTUs) in 6-well plates using FuGene 6 reagent (Roche; 3 ml FuGene/1 mg DNA). The MRTU constructs are regulated by a cis-regulating element (promoter). […] A major difference between the CIS and TRANS system is that in CIS activities of endogenous TFs are measured, whereas the TRANS assay evaluates changes in activities of exogenous, chimeric NR-Gal4 proteins. […] At the end of 24 hour incubation, total RNA was isolated using TriZol reagent (Invitrogen). The isolated RNA is then reverse-transcribed using oligo(dT) primer and Mo-MLV reverse transcriptase (Invitrogen) with DNAse I (Ambion) treatment for 30 min. The one-tenth of the produced cDNA was amplified by PCR using Taq DNA polymerase (Invitrogen) and two reporter sequence-specific primers. The PCR products were fluorescently labeled by primer extension with 6-arboxyfluorescein (6-FAM) 5'-labeled reporter sequence-specific primer (2 min at 95 C, 20 s at 68 C and 10 min at 72 C) and these products were digested with 5U of HpaI (New England Biolabs) for 2h at 37 C. The fragments were purified using Qiaquick PCR columns (Qiagen), analyzed on an ABI 3130xL genetic analyzer (Applied Biosystems) with peak positions identified by using a set of X-rhodamine (ROX)-labeled MapMarker1000 molecular weight standards (BioVentures). The raw capillary electrophoresis data was processed using Attagraph software (Attagene).

Sequence of human Retinoic Acid Receptor beta (RARb), RARB (gene 5915) (P10826 whole entry, looked up): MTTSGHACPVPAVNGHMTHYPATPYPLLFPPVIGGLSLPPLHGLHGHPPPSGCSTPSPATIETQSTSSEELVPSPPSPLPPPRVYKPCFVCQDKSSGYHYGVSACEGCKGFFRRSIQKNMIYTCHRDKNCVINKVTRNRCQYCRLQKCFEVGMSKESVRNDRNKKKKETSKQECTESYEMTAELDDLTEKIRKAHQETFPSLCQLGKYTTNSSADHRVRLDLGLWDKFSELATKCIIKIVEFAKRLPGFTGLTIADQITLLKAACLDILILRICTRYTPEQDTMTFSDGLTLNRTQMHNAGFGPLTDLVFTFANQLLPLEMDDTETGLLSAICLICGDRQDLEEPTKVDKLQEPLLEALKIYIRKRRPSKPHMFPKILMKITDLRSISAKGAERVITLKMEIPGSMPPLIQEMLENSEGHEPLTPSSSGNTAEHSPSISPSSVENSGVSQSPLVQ

With `COc1cc(C(C)C)c2c(c1)S(=O)(=O)N(COc1cc(=O)n3cccc(OCCN4CCCCC4)c3n1)C2=O` as the compound, how does the outcome read?
Its outcome is “inactive”.

Which outcome does the source give for `C[Si](C)(C)C(F)(F)C(F)(F)C(F)(F)F` here?
The outcome was “inactive”.

Which outcome does the source give for `CC(C)c1nnc2ccc(-c3ocnc3-c3cc(F)ccc3F)cn12` here?
Its outcome is “inactive”.

`CC(C)CCCCCCOC(=O)C1CCCCC1C(=O)OCCCCCCC(C)C` (stereo not drawn) was tested. Which outcome did it give?
The outcome was “inactive”.

With `FC(F)(F)COC(OCC(F)(F)F)OCC(F)(F)F` as the compound, how does the outcome read?
The outcome was “inactive”.

Which outcome does the source give for `Cc1cccc(O)c1C` here?
The outcome was “inactive”.

`Cc1nccn1-c1ccc(Sc2cccc(C3(C(N)=O)CCOCC3)c2)cc1` was tested. Which outcome did it give?
Its outcome is “inactive”.

`Cc1nc(-c2ccccn2)ncc1C(=O)Nn1cc(C)c2cc(F)ccc21` was tested. Which outcome did it give?
Its outcome is “inactive”.

How did the outcome turn out when `Cn1cc[nH]c1=S` was run?
Its outcome is “inactive”.

With `O=C(NO)C1(NS(=O)(=O)c2ccc(Oc3ccc(F)cc3)cc2)CCOCC1` as the compound, how does the outcome read?
The outcome was “inactive”.

For `OCc1ccccc1`, which outcome is on record?
The outcome was “inactive”.

How did the outcome turn out when `OC[C@H]1O[C@@](CO)(O[C@H]2O[C@H](CO)[C@@H](O)[C@H](O)[C@H]2O)[C@@H](O)[C@@H]1O` was run?
Its outcome is “inactive”.

With `OC(O)(C(F)C(O)(O)C(F)(F)F)C(F)(F)F` as the compound, how does the outcome read?
The outcome was “inactive”.

Which outcome does the source give for `O=c1[nH]cnc2c1ncn2[C@H]1CC[C@@H](CO)O1` here?
Its outcome is “inactive”.

How did the outcome turn out when `O=C(O)CO` was run?
The outcome was “inactive”.

`NC(=O)N1c2ccccc2C=Cc2ccccc21` was tested. Which outcome did it give?
The outcome was “inactive”.

`O=C(O)c1cccc(C(=O)O)c1` was tested. Which outcome did it give?
Its outcome is “inactive”.

With `O=S(=O)(O)CCC(F)(F)C(F)(F)C(F)(F)C(F)(F)C(F)(F)C(F)(F)F` as the compound, how does the outcome read?
Its outcome is “inactive”.

`c1ccc2cc3ccccc3cc2c1` was tested. Which outcome did it give?
The outcome was “inactive”.

Which outcome does the source give for `FC(F)=C(F)C(F)(F)C(F)(F)C(F)(F)C(F)(F)C(F)(F)C(F)(F)F` here?
Its outcome is “inactive”.

`NC(=O)N(O)[C@@H]1COc2cc(OCc3ccccc3)ccc21` was tested. Which outcome did it give?
Its outcome is “inactive”.

`OCCC(F)(F)C(F)(F)C(F)(F)C(F)(F)F` was tested. Which outcome did it give?
The outcome was “inactive”.

With `O=C(Cl)C(F)(F)C(F)(F)C(F)(F)C(=O)Cl` as the compound, how does the outcome read?
The outcome was “inactive”.
